Measurements: PubChem BioAssay (NCI)
Values joined by “and” are separate entries in the source; they are usually repeats but may differ in a detail not shown here. Equal values may be shown once. The panel holds about 79,000 compounds, 15% with a hit somewhere; the sample as a whole holds those more often. Unmarked numbers belong to inactive results. Cut-off read from the data, not from the text of the source: active = growth inhibition above about 70%; inactive = the rest.

Test: NCI Yeast Anticancer Drug Screen. Data for the bub3 strain (AID 167)
Conditions: S. cerevisiae bub3 mutant strain, stronger effect = higher value; at 50.0 µM unless noted
In short: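 Inhibition values come from growth of compound-treated mutant yeast normalised to vehicle-treated controls.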

Row | Compound | growth inhibition
1 | COc1ccc(-n2c(CCC(=O)O)nc3c2C(=O)c2ccccc2C3=O)cc1 | 14.7%
2 | COc1ccc(C(=O)O)c(Cc2ccc3ccccc3c2)c1 | -5.95%
3 | OCC(O)Cc1ccccc1 (stereo unspecified) | -1.8%
4 | CCCCCCCCCCCCCCCCCC(=O)CBr | 2.2%
5 | CC(=O)[C@@]1(O)CC[C@H]2[C@@H]3CC[C@@H]4C[C@H](O)CC[C@]4(C)[C@H]3[C@H](O)C[C@@]21C | 11.3%
6 | CC1=C/C(O)CC(=O)Cc2nc(co2)C(=O)N2CCC=C2C(=O)OC(C(C)C)C(C)/C=C\C(=O)NC/C=C\1 (stereo unspecified) | 37.5% and -3%
7 | O=c1oc2ccccc2c(O)c1Cc1ccccc1Cc1c(O)c2ccccc2oc1=O | -19.9%
8 | O=[N+]([O-])c1ccccc1/C=C/c1ccccn1 | 41.3%
9 | COCS(=O)(=O)c1ccccc1 | 6.55%
10 | COc1ccc(C(N2CCNCC2)N2CCNCC2)cc1 | -3.5%
11 | N#CCCOc1ccc(N)cc1 | 8.65%
12 | O=C1/C(=C\C=C\c2ccccc2)CCCC/C1=C\C=C\c1ccccc1 | -1.4%
13 | CS/C(=N\c1nccs1)NC(=O)c1cccc(Cl)c1 | 22.4%
14 | Oc1c(CN2CCOCC2)ccc(CN2CCOCC2)c1O | 16.1%
15 | COc1ccc(NC(=O)c2ccc(OC)cc2)cc1 | 7.85%
16 | CS(=O)(=O)OCCN(CCOS(C)(=O)=O)c1ccc([N+](=O)[O-])cc1[N+](=O)[O-] | -3.95%
